Assay [1] in a line: A CellTox Green Cytotoxicity Assay to monitor cytotoxicity in HepG2 cells - 0 hour (AID 1224882). Also: nearly all actives have a fitted effect of over 35% in size. Also: potency is read from the fitted curve at half-maximal effect. The method in brief:
(§1)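 First, HepG2 cells (600/well) mixed with reagent were plated; second, after 5 h at 37 C they received compounds via pintool; third, fluorescence was measured at 0 h through 40 h at 8 h intervals.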

The nature of assay [2]: A CellTox Green Cytotoxicity Assay to monitor cytotoxicity in HepG2 cells - 32 hour (AID 1224883). Also: nearly all actives have a fitted effect of over 50% in size. Also: potency is read from the fitted curve at half-maximal effect. The procedure, abridged:
as §1

The nature of assay [3]: A CellTox Green Cytotoxicity Assay to monitor cytotoxicity in HEK293 cells - 8 hour (AID 1224884). Also: nearly all actives have a fitted effect of over 35% in size. Also: potency is read from the fitted curve at half-maximal effect. The procedure, abridged: (§2)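 Dead-cell fluorescence measured kinetically: asymmetric cyanine dye, HEK293, 600 cells/well, 5 h settle, 23 nL cpd/DMSO, 37 C, reads 0–40 h every 8 h.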
A short description of assay [4]: qHTS RealTime-Glo MT Cell Viability Assay in HepG2 cells - 16 hour (AID 1224885). Also: nearly all actives have a fitted effect of over 50% in size. The procedure, abridged:
(§3)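 qHTS, HepG2, 600 cells/well, RealTime-Glo (NanoLuc + prosubstrate) added with cells; 5 h preincubation; DMSO compound addition; 37 C; luminescence at 0/8/16/24/32/40 h.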

A short description of assay [5]: qHTS RealTime-Glo MT Cell Viability Assay in HEK293 cells - 24 hour (AID 1224886). Also: nearly all actives have a fitted effect of over 50% in size. Also: potency is read from the fitted curve at half-maximal effect. As to activity change, negative = cytotoxicity: top concentration of the series differs between compounds. The procedure, abridged:
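Assay medium contained NanoLuc luciferase plus cell-permeant prosubstrate, added with HEK293 cells at 600 cells/well. After 5 h at 37 C/5% CO2 compounds were added; plates stayed at 37 C for 40 h with serial luminescence reads.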

The nature of assay [6]: qHTS RealTime-Glo MT Cell Viability Assay in HEK293 cells - 8 hour (AID 1224887). Also: nearly all actives have a fitted effect of over 50% in size. Also: potency is read from the fitted curve at half-maximal effect. As to activity change, negative = cytotoxicity: top concentration of the series differs between compounds. The procedure, abridged:
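600 HEK293 cells per well, dispensed already mixed with RealTime-Glo MT reagents. Compound dosing came 5 h later. The same wells were read for luminescence at 0, 8, 16, 24, 32 and 40 h of exposure at 37 C.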

Assay [7] in a line: qHTS RealTime-Glo MT Cell Viability Assay in HepG2 cells - 0 hour (AID 1224889). Also: nearly all actives have a fitted effect of over 50% in size. Also: potency is read from the fitted curve at half-maximal effect. The procedure, abridged: as §3
Assay [8] in a line: A CellTox Green Cytotoxicity Assay to monitor cytotoxicity in HepG2 cells - 8 hour (AID 1224890). Also: nearly all actives have a fitted effect of over 45% in size. Also: potency is read from the fitted curve at half-maximal effect. The procedure, abridged: as §1
Assay [9] is described as follows: qHTS assay to identify small molecule antagonists of the estrogen receptor alpha (ER-alpha) signaling pathway using the BG1 cell line in the presence of 0.1 nM 17-beta-estradiol - cell viability counter screen (AID 1259241). Also: nearly all actives have a fitted effect of over 40% in size. The method in brief: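 Viability in VM7Luc4E2 cells after 22 hr compound exposure under 0.1 nM 17beta-estradiol stimulation, by CellTiter-Fluor.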

The nature of assay [10]: qHTS assay to identify small molecule antagonists of the androgen receptor (AR) signaling pathway using the MDA cell line in the presence of 0.5 nM R1881 - cell viability counter screen (AID 1259242). Also: nearly all actives have a fitted effect of over 45% in size. Also: potency is read from the fitted curve at half-maximal effect. The method in brief:
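qHTS format. MDA-kb2 (MMTV-luc, AR/GR responsive) + cpd + 0.5 nM R1881 final, 16 hr 37C/0% CO2 → CellTiter-Fluor 30 min → fluorescence intensity.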

Assay [11] can be described thus: qHTS assay to identify small molecule HDAC inhibitors (AID 1259364). Also: potency is read from the fitted curve at half-maximal effect.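 Also: wild-type HCT-116 cells with endogenous class I/II HDAC activity; nearly all actives have a fitted effect of over 45% in size.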 As to activity change, negative = inhibition: top concentration of the series differs between compounds. The procedure, abridged: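 Quantitative high-throughput format: overnight-seeded HCT-116 cells got compounds for 2 hr at 37C; HDAC-Glo I/II reagent added, 30 min RT, luminescence measured.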
A short description of assay [12]: qHTS assay to identify small molecule HDAC inhibitors - cell viability counter screen (AID 1259365). Also: nearly all actives have a fitted effect of over 50% in size. Also: potency is read from the fitted curve at half-maximal effect. As to activity change, negative = cytotoxicity: series mostly up to about 92 µM. The method in brief:
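Cytotoxicity was gauged in wild-type HCT-116 cells after a brief 2hr treatment with DMSO-dissolved compounds at 37C and 5% CO2, using CellTiter-Glo luminescence developed for 30min at room temperature.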

Assay [13] in a line: qHTS assay to identify small molecule agonists of the sonic hedgehog signaling (Shh) pathway - cell viability counter screen (AID 1259366). Also: nearly all actives have a fitted effect of over 50% in size. Also: potency is read from the fitted curve at half-maximal effect. The procedure, abridged:
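Stable Gli1-Luc NIH/3T3 clone, 2,000 cells/well. Compound exposure 24hr at 37C. Read-out: CellTiter-Fluor fluorescence.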

Assay [14] in a line: qHTS assay to identify small molecule agonists of the sonic hedgehog signaling (Shh) pathway (AID 1259368; calls by dose curve; also: nearly all actives have a fitted effect of over 15% in size; also: potency is read from the fitted curve at half-maximal effect;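 as to activity change: NIH/3T3-derived 3T3Gli1-Luc cells carrying a stable Gli1-driven firefly luciferase reporter; series mostly up to about 92 µM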). The procedure, abridged:
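Quantitative high-throughput format using a Gli1-driven firefly luciferase reporter line derived from NIH/3T3 cells. After a 24 hr compound treatment at 37 C and 5% CO2, luminescence reported Gli1 response element activity.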

Assay [15] in a line: qHTS assay to identify small molecule antagonists of the sonic hedgehog signaling (Shh) pathway (AID 1259369; calls by dose curve; also: nearly all actives have a fitted effect of over 45% in size; also: potency is read from the fitted curve at half-maximal effect). The procedure, abridged: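 Stable Gli1-Luc reporter NIH/3T3 clone; quantitative HTS in stimulated mode with conditioned medium. Luminescence measured after 24hr compound treatment at 37 C.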
Assay [16] addresses Estrogen receptor (Homo sapiens) (UniProt P03372). The experiment in a line: qHTS assay to identify small molecule antagonists of the estrogen receptor alpha (ER-alpha) signaling pathway using the BG1 cell line in the presence of 0.1 nM 17-beta-estradiol (AID 1259244). Also: nearly all actives have a fitted effect of over 50% in size. The method in brief: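 Reporter is a stably transfected luciferase under four estrogen responsive elements in VM7Luc4E2 cells expressing native full-length ER-alpha; inhibition of 0.1 nM (final) 17beta-estradiol-driven signal over 22 h is read by luminescence.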

Assay [17] can be described thus: qHTS assay to identify small molecule antagonists of the sonic hedgehog signaling (Shh) pathway - cell viability counter screen (AID 1259367). Also: nearly all actives have a fitted effect of over 55% in size. Also: potency is read from the fitted curve at half-maximal effect. The procedure, abridged: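 Fluorescence read-out (CellTiter-Fluor, 1 hr at 37C) taken after 23 hr compound treatment of 3T3 Gli1-Luc cells stimulated with conditioned medium. Cells were seeded at 2,000 per well and pre-incubated 4 hr.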

Assay [18] can be described thus: A CellTox Green Cytotoxicity Assay to monitor cytotoxicity in HEK293 cells - 16 hour (AID 1224888). Also: nearly all actives have a fitted effect of over 35% in size. Also: potency is read from the fitted curve at half-maximal effect. The method in brief: as §2
The nature of assay [19]: qHTS assay to identify small molecule phospholipidosis (PLD) inducers (AID 1259344; active = well fitted curve in the direction sought with a large enough effect; an effect the other way counts as inactive or inconclusive). The method in brief: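 Read-out is LipidTOX Red fluorescence (ex 595/em 615) imaged in HepG2 cells after 24 h compound exposure at 37 C, with Hoechst nuclear counterstain (ex 352/em 461) allowing per-cell normalisation.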

Values joined by “and” are separate entries in the source; they are usually repeats but may differ in a detail not shown here. Equal values may be shown once. Inconclusive results are not listed. Where a structure was tested more than once in an assay, its records may differ in their call. Active and inactive are the calls of the source. Unless noted, calls follow the shape of the dose curve; as a rule, active = well fitted curve in the direction sought with a large enough effect in the repeat runs; inconclusive = weak or mixed curves; inactive = no such curve, though single readings can be large; an effect the other way counts as inactive or inconclusive.
% is scaled to controls: 0 for no effect and ±100 for the full control effect.

Estrogen receptor (Homo sapiens), sequence (P03372 whole entry, looked up): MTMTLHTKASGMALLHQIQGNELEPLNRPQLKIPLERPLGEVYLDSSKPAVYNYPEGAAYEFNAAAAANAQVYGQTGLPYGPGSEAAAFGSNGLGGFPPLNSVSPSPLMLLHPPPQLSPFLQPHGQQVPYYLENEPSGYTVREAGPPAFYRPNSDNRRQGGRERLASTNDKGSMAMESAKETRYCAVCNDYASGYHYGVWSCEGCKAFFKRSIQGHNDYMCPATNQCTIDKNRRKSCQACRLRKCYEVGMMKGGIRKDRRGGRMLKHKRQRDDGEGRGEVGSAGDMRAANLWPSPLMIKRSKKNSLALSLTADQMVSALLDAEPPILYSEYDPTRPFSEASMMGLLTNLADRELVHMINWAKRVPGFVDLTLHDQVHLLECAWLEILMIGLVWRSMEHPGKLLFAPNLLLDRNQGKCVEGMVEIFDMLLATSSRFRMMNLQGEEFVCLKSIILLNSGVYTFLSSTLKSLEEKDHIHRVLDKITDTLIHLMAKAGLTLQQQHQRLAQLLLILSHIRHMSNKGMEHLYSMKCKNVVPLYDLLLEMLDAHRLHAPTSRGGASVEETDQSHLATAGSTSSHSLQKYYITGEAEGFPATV

For the compound `COc1cccc(OC)c1C(=O)O`, the Potency result in assay [1], in [2], in assay [3], in assay [4], in [5] and in assay [6] was “inactive” throughout. Further, the Potency entry in [7], in assay [8], in [9], in assay [10], in [11] and in assay [12] was “inactive” throughout. Further, the Potency result in [13], in assay [14] and in assay [15] was “inactive” throughout.
For the compound `COC(=O)c1ccccc1OC`, the Potency entry in assay [1], in assay [2], in assay [3], in assay [4], in assay [5] and in assay [7] was “inactive” each time. The Potency entry in [8], in assay [9], in [10], in [16], in assay [11] and in [12] was “inactive” throughout. Further, the Potency entry in [13], in assay [17], in assay [14] and in [15] was “inactive” in each case.
On to `CC(CCc1ccccc1)NCC(O)c1ccc(O)c(C(N)=O)c1` (stereo not given), for which the Potency entry in assay [1], in assay [2], in [3], in assay [4], in assay [5] and in assay [6] was “inactive” each time. For the same compound, the Potency entry in assay [18], in assay [8], in assay [10], in assay [16], in assay [19] and in [11] was “inactive” each time. Also, the Potency entry in [12] and in assay [14] was “inactive” in each case. Besides, the Potency was 19.3 µM (active) in [13], 17.2 µM (active) in [17] and 30.6 µM (active) in assay [15].
Take `Cc1nc2n(c(=O)c1CCN1CCC(c3noc4cc(F)ccc34)CC1)CCCC2`: the Potency entry in assay [1], in [2], in assay [3], in assay [18], in assay [7] and in assay [8] was “inactive” each time. Also, the Potency entry in assay [9], in [10], in assay [19], in assay [11], in [12] and in assay [13] was “inactive” throughout. In addition, the Potency entry in [17], in assay [14] and in [15] was “inactive” each time. Also, the Potency in [5] was 3.38 µM (active); in assay [6], 3.01 µM (active).
For the compound `C#CC1(O)CC[C@H]2[C@@H]3CCC4=CCCC[C@@H]4[C@H]3CC[C@@]21C` (stereo not given in full), the Potency entry in assay [1], in assay [7], in [9], in assay [16], in assay [19] and in assay [11] was “inactive” in each case. Also, the Potency entry in assay [14] is “inactive”. The Potency in assay [2] is 34.7 µM (active) and 19 µM (active); in assay [3], 17.4 µM (active) and 23.9 µM (active); in assay [5], 17.4 µM (active) and 16.9 µM (active); in assay [6], 21.3 µM (active); in assay [18], 24.5 µM (active) and 21.3 µM (active); in assay [8], 24.5 µM (active) and 21.3 µM (active). In addition, the Potency in assay [12] was 29.8 µM (active); in assay [13], 26.6 µM (active); in [15], 48.6 µM (active) and inactive.
As to `C/C=C/C=C/COC(=O)C(C)C`, the Potency result in assay [1], in [3], in assay [4], in [18], in assay [8] and in [9] was “inactive” each time. The Potency entry in [10], in assay [11], in assay [12], in assay [13] and in assay [14] was “inactive” each time. Further, the Potency in assay [2] was 38.9 µM (active); in assay [15], 30.6 µM (active).
Take `CC(C)Cn1cnc2c(N)nc3ccccc3c21`: the cytotoxicity in assay [1] was -9.84% [at 15.8 µM] (inactive). The cytotoxicity increase in [2] is -12% [at 15.8 µM] (inactive); in assay [8], -11.4% [at 15.8 µM] (inactive). In addition, in [4], the activity change, negative = cytotoxic is 0.56% [at 15.8 µM] (inactive). In addition, the activity change in assay [18] is 2.2% [at 15.8 µM, stronger effect = higher value] (inactive); in [14], 3.39% [at 18.9 µM, stronger effect = higher value] (inactive). For the same compound, the activity change, negative = cytotoxicity is 12.8% [at 15.8 µM] (inactive) in assay [7], 3.02% [at 19 µM] (inactive) in assay [9] and 0.199% [at 19 µM] (inactive) in assay [12]. Moreover, the results for the viability change, negative = cytotoxic in assay [10] and in assay [13] were -4.33% [at 19 µM] (inactive) and 8.98% [at 19 µM] (inactive), respectively. In addition, the activity change, negative = inhibition was -22.8% [at 19 µM] (inactive) in assay [16] and -5.48% [at 19 µM] (inactive) in [11]. For the same compound, the Potency result in assay [19] is “inactive”.
Take `COc1ccc(-c2coc3cc(O)ccc3c2=O)cc1`: the Potency result in [1], in assay [2], in assay [3], in assay [5], in assay [6] and in assay [7] was “inactive” each time. Also, the Potency entry in assay [8], in [9], in assay [10], in assay [16], in [12] and in assay [13] was “inactive” each time. Besides, the Potency entry in assay [17] is “inactive”. The Potency is 1.54 µM (active) in [11] and 9.69 µM (active) in assay [14].
As for `CC(C)(c1cc(Br)c(OCC(Br)CBr)c(Br)c1)c1cc(Br)c(OCC(Br)CBr)c(Br)c1` (stereo not given), the Potency result in assay [1], in [2], in assay [4], in assay [5], in assay [6] and in assay [18] was “inactive” throughout. Besides, the Potency entry in [7], in assay [8], in [9], in [10], in [16] and in [11] was “inactive” in each case. Also, the Potency result in assay [12], in assay [13], in [17], in assay [14] and in assay [15] was “inactive” in each case.
On to `O=C1OC2(c3ccc(O)cc3Oc3cc(O)ccc32)c2ccc(N=C=S)cc21`, for which the Potency in assay [1] is 15.8 µM (active); in [2], 15.8 µM (active); in assay [3], 15.8 µM (active); in assay [18], 12.5 µM (active); in assay [7] it was 22.3 µM (active); in assay [8] it was 15.8 µM (active). Further, the Potency entry in assay [9], in assay [10], in assay [11], in [12], in assay [17] and in assay [14] was “inactive” each time. Further, the Potency entry in [15] was “inactive”.
As to `CN1CCC[C@@H]1CCO[C@](C)(c1ccccc1)c1ccc(Cl)cc1`, the Potency entry in assay [1], in [3], in [6], in [11], in assay [12] and in [14] was “inactive” in each case. The Potency in [2] was 21.3 µM (active); in assay [5] it was 10.7 µM (active); in assay [18], 23.9 µM (active); in assay [10] it was 26.6 µM (active); in [13] it was 23.7 µM (active); in assay [15], 26.6 µM (active).

For the origin of these results see PubChem BioAssay (Tox21).
